Source: the supplement of paper PMC12494721
Structures can show the parent of a compound that is named as a salt.

Columns and labels:
Settings in all cases: incubation time: 27 h, anaerobic, 37 °C;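 for the amine columns active = adjusted P below 0.05 in both replicates with a change the same way and a mean fold change under 0.8 or over 1.25; inactive = the rest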
[1] = system: Clostridium sporogenes DSM 1664; assay: growth (OD595) fold change vs plate DMSO controls (fold change (ratio)); higher = more growth
Summary of the method: (§1)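 The 96-well mGAM cultures had been kept anaerobic for 27 h at 37 °C before being shaken and read at 595 nm. Blank subtraction, compound background correction with 20 µM compound solutions in water, and a calibration factor of 5 turned the readings into OD. Growth is given as the fold change versus the median of plate DMSO controls. Fold changes above 1.5 were set to NA, and the values are means of 2 biological replicates.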

Escherichia coli IAI1 [2] = assay: as above
Summary of the method: as §1

[3] = system: Klebsiella aerogenes DSM 30053; assay: as above
Summary of the method: as §1

[4] = system: Ruminococcus gnavus DSM 108212; assay: as above
Summary of the method: as §1

[5] = system: Klebsiella aerogenes DSM 30053; assay: fold change of Histamine concentration vs plate DMSO controls (fold change (ratio)); higher = more amine produced, active = hit call of the paper (significant change in both replicates, either direction)
Summary of the method: (§2)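 Anaerobic mGAM cultures of four gut bacterial strains were grown at 37 °C for 27 h in 80 µL wells, starting at OD 0.1 before 1:1 dilution. Compounds were at 20 µM final (sweeteners 50 µM). Whole cultures were extracted with cold acetonitrile/methanol containing 0.1% formic acid and centrifuged. Amines were quantified by LC–triple-quadrupole MS (dynamic MRM) against external calibration curves and drift-corrected within batch. Each value is the fold change versus plate DMSO controls, averaged over 2 biological replicates.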

[6] = system: Clostridium sporogenes DSM 1664; assay: fold change of Tryptamine concentration vs plate DMSO controls (fold change (ratio)); higher = more amine produced, active = hit call of the paper (significant change in both replicates, either direction)
Summary of the method: as §2

[7] = system: Ruminococcus gnavus DSM 108212; assay: as above
Summary of the method: as §2

Escherichia coli IAI1 [8] = assay: fold change of Putrescine concentration vs plate DMSO controls (fold change (ratio)); higher = more amine produced, active = hit call of the paper (significant change in both replicates, either direction)
Summary of the method: as §2

[9] = system: Klebsiella aerogenes DSM 30053; assay: as above
Summary of the method: as §2

Escherichia coli IAI1 [10] = assay: fold change of Cadaverine concentration vs plate DMSO controls (fold change (ratio)); higher = more amine produced, active = hit call of the paper (significant change in both replicates, either direction)
Summary of the method: as §2

[11] = system: Klebsiella aerogenes DSM 30053; assay: as above
Summary of the method: as §2

[12] = system: Ruminococcus gnavus DSM 108212; assay: fold change of 2-Phenylethylamine concentration vs plate DMSO controls (fold change (ratio)); higher = more amine produced, active = hit call of the paper (significant change in both replicates, either direction)
Summary of the method: as §2

Row | Structure (SMILES) | growth [1] | growth (Escherichia coli IAI1 [2]) | growth [3] | growth [4] | fold change of Histamine concentration [5] | fold change of Tryptamine concentration [6] | fold change of Tryptamine concentration [7] | fold change of Putrescine concentration (Escherichia coli IAI1 [8]) | fold change of Putrescine concentration [9] | fold change of Cadaverine concentration (Escherichia coli IAI1 [10]) | fold change of Cadaverine concentration [11] | fold change of 2-Phenylethylamine concentration [12]
1 | O=C(OCCOCCO)c1ccccc1Nc1cccc(C(F)(F)F)c1 [Etofenamate] (20 µM) | 1.2 | 1.09 | 1.1 | 1.2 | 0.902 (inactive) | 0.955 (inactive) | 0.883 (inactive) | 1.05 (inactive) | 0.998 (inactive) | 1.02 (inactive) | 1.02 (inactive) | 0.861 (inactive)
2 | C[N+]1(CCCCC[N+]2(C)CCCC2)CCCC1 [Pentolinium bitartrate] (20 µM) | 0.933 | 0.986 | 1.01 | 0.709 | 1.06 (inactive) | 1.08 (inactive) | 0.98 (inactive) | 1.03 (inactive) | 1.01 (inactive) | 0.966 (inactive) | 0.999 (inactive) | 0.943 (inactive)
3 | CC(CCc1ccccc1)NCC(O)c1ccc(O)c(C(N)=O)c1 (configuration not stated) [Labetalol hydrochloride] (20 µM) | 1.09 | 0.963 | 0.974 | 0.85 | 0.944 (inactive) | 1 (inactive) | 0.967 (inactive) | 1.01 (inactive) | 0.996 (inactive) | 0.923 (inactive) | 1 (inactive) | 0.939 (inactive)
4 | CCOc1ccc2ccccc2c1C(=O)N[C@@H]1C(=O)N2[C@@H]1SC(C)(C)[C@@H]2C(=O)O [Nafcillin sodium salt monohydrate] (20 µM) | 0 | 0.973 | 1.01 | 0 | 0.899 (inactive) | 0.0237 (active) | 0.0506 (active) | 0.908 (inactive) | 1.06 (inactive) | 1.02 (inactive) | 1.02 (inactive) | 0.0511 (active)
5 | CC(CN1c2ccccc2Sc2ccccc21)N(C)C (configuration not stated) [Promethazine hydrochloride] (20 µM) | 0.924 | 0.819 | 1.04 | 0.948 | 0.964 (inactive) | 0.997 (inactive) | 1.01 (inactive) | 0.858 (inactive) | 0.972 (inactive) | 1.05 (inactive) | 1.02 (inactive) | 1.06 (inactive)
6 | CCCCOc1cc(C(=O)NCCN(CC)CC)c2ccccc2n1 [Dibucaine] (20 µM) | 1.14 | 1.01 | 1.06 | 1.02 | 0.93 (inactive) | 1.02 (inactive) | 1 (inactive) | 0.927 (inactive) | 0.955 (inactive) | 0.961 (inactive) | 1.03 (inactive) | 1.03 (inactive)
7 | Cc1ncc([N+](=O)[O-])n1CC(C)O (configuration not stated) [Secnidazole] (20 µM) | 0 | 1.07 | 1.02 | 0.0442 | 0.824 (inactive) | 0.0346 (active) | 0.041 (active) | 0.978 (inactive) | 1.03 (inactive) | 0.987 (inactive) | 1.02 (inactive) | 0.0431 (active)
8 | CNCC[C@@H](Oc1cccc2ccccc12)c1cccs1 [(R)-Duloxetine hydrochloride] (20 µM) | 1.03 | 1.07 | 0.994 | 0.9 | 1.01 (inactive) | 0.986 (inactive) | 0.979 (inactive) | 1.04 (inactive) | 0.994 (inactive) | 0.952 (inactive) | 0.986 (inactive) | 1.02 (inactive)
9 | CC1(C)[C@@H](O[C@H]2O[C@H](C(=O)O)[C@@H](O)[C@H](O)[C@H]2O[C@@H]2O[C@H](C(=O)O)[C@@H](O)[C@H](O)[C@H]2O)CC[C@]2(C)[C@H]3C(=O)C=C4[C@@H]5C[C@@](C)(C(=O)O)CC[C@]5(C)CC[C@@]4(C)[C@]3(C)CC[C@@H]12 [Glycyrrhizic acid] (50 µM) | 0.971 | 0.995 | 1.07 | 1.07 | 0.865 (inactive) | 0.966 (inactive) | 1.05 (inactive) | 1.02 (inactive) | 0.992 (inactive) | 1.05 (inactive) | 1.03 (inactive) | 1.1 (inactive)
10 | NCc1ccccc1CC(=O)N[C@@H]1C(=O)N2C(C(=O)O)=C(CSc3nnnn3CC(=O)O)CS[C@H]12 [Ceforanide] (20 µM) | 0 | 1.11 | 1.08 | 0.307 | 0.726 (inactive) | 0.0212 (active) | 0.0541 (active) | 1.91 (active) | 1.09 (inactive) | 1.95 (active) | 1.07 (inactive) | 0.0519 (active)
11 | CCCOc1ccc2[nH]c(NC(=O)OC)nc2c1 [Oxibendazol] (20 µM) | 0.862 | 0.999 | 0.972 | 0.869 | 1.04 (inactive) | 0.982 (inactive) | 1 (inactive) | 1 (inactive) | 1.02 (inactive) | 1 (inactive) | 0.987 (inactive) | 0.996 (inactive)
